Test results reported in PubChem BioAssay.
Entries with a potency or affinity are not part of this list. Records with an inconclusive call do not appear. Activity calls are given as the source filed them.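 The calls were made as follows, unless noted: active = a fitted half-maximal concentration no higher than twice the top valid tested dose, with signal falling as cells die; inconclusive = flat curve between -70% and -30%, or poor fit; inactive = the rest, including signal rising instead of falling.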

What was measured:
[1] = Cryptococcus neoformans growth inhibition, dose response, Alamar Blue, cherry-picks (AID 686998;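 active = falling signal with fitted half-maximal potency no higher than twice the top valid tested dose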)
[2] = inducers of Cryptococcus neoformans cell lysis, dose response, AK release luminescence, cherry-picks (AID 687000;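 active = fitted dose curve reaches 40% lysis signal rise at or below the highest valid concentration tested for that sample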;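 also: luminescent detection of adenylate kinase leaking from lysed yeast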)
[3] = HepG2 cell cytotoxicity, dose response, cytotoxicity control, cherry-picks, set 2 (AID 687002;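 active = a dose-response fit showing signal loss, with half-maximal concentration no higher than twice the top tested dose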)
[4] = HeLa cell cytotoxicity, dose response, cytotoxicity control, ATP luminescence, cherry-pick samples (AID 687004)

Measured: outcome

C[C@H]1CCCCO[C@H](CN(C)S(=O)(=O)c2ccc(Cl)cc2)[C@@H](C)CN([C@@H](C)CO)C(=O)c2cc(NS(=O)(=O)c3cccs3)ccc2O1
inactive: all assays above

O=C(C[C@H]1CC[C@H]2[C@@H](COC[C@@H](O)CN2S(=O)(=O)c2ccc(Oc3ccccc3)cc2)O1)NC1CCC1
inactive: all assays above

C[C@@H]1CCCCO[C@@H](CN(C)S(=O)(=O)c2ccc(F)cc2)[C@@H](C)CN([C@@H](C)CO)C(=O)c2cc(NS(=O)(=O)c3ccc(F)cc3)ccc2O1
inactive: all assays above

C[C@@H]1CN([C@H](C)CO)C(=O)c2cc(NC(=O)Nc3cccc4ccccc34)ccc2O[C@@H](C)CCCCO[C@@H]1CN(C)Cc1ccc2c(c1)OCO2
inactive: all assays above

CC(C)NC(=O)Nc1ccc2c(c1)CC(=O)N([C@@H](C)CO)C[C@H](C)[C@H](CN(C)Cc1ccc3c(c1)OCO3)O2
inactive: all assays above

CC(NC(=O)COc1ccc([N+](=O)[O-])cc1)c1ccccc1 (centres undefined)
inactive: all assays above

Cc1ccc(OCC(=O)NCc2ccccc2)cc1
inactive: all assays above

CNC[C@H]1OCCCC[C@H](C)Oc2ccc(NC(=O)CCCN(C)C)cc2C(=O)N([C@H](C)CO)C[C@@H]1C
inactive: all assays above

CCC(C)(C(=O)NC1CCCCC1)N(C(=O)C1CCC(=O)N1)c1ccc(C)cc1 (centres undefined)
inactive: all assays above

CCC(=O)N1[C@@H]2Cn3c(ccc(C4=CCCCC4)c3=O)[C@H]1[C@@H](C(=O)N[C@H](C)c1ccccc1)[C@@H]2CO
inactive: all assays above

COCCNC(=O)C[C@@H]1CC[C@H]2[C@@H](COC[C@H](O)CN2Cc2cccc(-c3ccncc3)c2)O1
inactive: all assays above

Cc1ccc(S(=O)(=O)N[C@@H]2CC[C@H](CCNC(=O)C3CCCC3)O[C@@H]2CO)cc1
inactive: all assays above

Cc1ccc(C)c(NC(=O)C2CCCN2C(=O)NC2CCCCC2)c1 (centres undefined)
inactive: all assays above

Cc1ccc(S(=O)(=O)N2C[C@@H](O)COC[C@@H]3O[C@H](CC(=O)NCc4ccc5c(c4)OCO5)CC[C@H]32)cc1
inactive: all assays above

C[C@@H]1CN([C@@H](C)CO)C(=O)c2cc(NS(=O)(=O)c3cn(C)cn3)ccc2O[C@@H](C)CCCCO[C@H]1CN(C)C
inactive: all assays above

C[C@H](CO)N1C[C@H](C)[C@H](CN(C)C(=O)Nc2ccc3c(c2)OCO3)Oc2ncc(-c3ccc(F)cc3)cc2C1=O
inactive: all assays above

CCCNC(=O)Nc1ccc2c(c1)C(=O)N(C)C[C@H](OC)[C@@H](C)CN(Cc1cccnc1)[C@H](C)CO2
inactive: all assays above

O=C(Cc1cccs1)N1CCN(c2cccc(Cl)c2)CC1
inactive: all assays above

CO[C@H](CN(C)Cc1cc(F)ccc1F)[C@@H](C)CN([C@@H](C)CO)S(=O)(=O)c1ccc(F)cc1
inactive: all assays above

COc1ccc(NC(=O)N(C)C[C@H]2OCCCC[C@@H](C)Oc3ccc(NC(=O)c4ccccc4)cc3C(=O)N([C@@H](C)CO)C[C@H]2C)cc1
inactive: all assays above

C/C=C/c1ccc([C@H]2[C@@H](CO)N(C(=O)CC)[C@@H]2CNC(=O)C2CC2)cc1
inactive: all assays above

O=C(Nc1ccccc1)N1CCCCN2[C@H](C1)[C@H](c1ccc(C#CC3CC3)cc1)[C@@H]2CO
inactive: all assays above

C/C=C/c1cnc2c(c1)C(=O)N([C@@H](C)CO)C[C@@H](C)[C@@H](CN(C)C(=O)C1CCCCC1)O2
inactive: all assays above

C[C@H]1CN([C@@H](C)CO)C(=O)c2cccc(NS(C)(=O)=O)c2O[C@@H]1CN(C)Cc1ccc(-c2ccccc2)cc1
inactive: all assays above

Cc1ccc(S(=O)(=O)N(C)C[C@@H]2Oc3ncc(Br)cc3C(=O)N([C@@H](C)CO)C[C@H]2C)cc1
inactive: all assays above

N#Cc1ccc(-c2ccc3c(c2)[C@@H]2[C@@H](CCN2C(=O)Cc2ccccc2)[C@@H](CO)N3)cc1
inactive: all assays above

Cc1ccc(S(=O)(=O)Nc2ccc3c(c2)C(=O)N([C@H](C)CO)C[C@H](C)[C@@H](CN(C)Cc2ccccc2)O3)cc1
inactive: all assays above

COc1ccc(-c2cnc3c(c2)C(=O)N([C@@H](C)CO)C[C@@H](C)[C@@H](CN(C)S(C)(=O)=O)O3)cc1
inactive: all assays above

Cc1cc(C(=O)Nc2cccc3c2O[C@H](CN(C)S(=O)(=O)c2ccccc2)[C@H](C)CN([C@H](C)CO)C3=O)n(C)n1
inactive: all assays above

CO[C@@H]1CN(C)C(=O)c2ccc(NC(C)=O)cc2OC[C@@H](C)N(C(=O)c2ccccn2)C[C@H]1C
inactive: all assays above

CN(C)C(=O)c1ccc(-c2ccc([C@H]3[C@H](CO)N4CCCCN(CCC(F)(F)F)C[C@@H]34)cc2)cc1
inactive: all assays above

Cc1ccc(NC(=O)C2(C)CCCN2CC(C)C)cc1C (centres undefined)
inactive: all assays above

Cc1noc(C)c1NC(=O)N(C)C[C@@H]1Oc2ccc(NS(=O)(=O)c3cn(C)cn3)cc2CC(=O)N([C@H](C)CO)C[C@H]1C
inactive: all assays above

C[C@H](CO)N1C[C@H](C)[C@H](CN(C)Cc2ccncc2)Oc2ccc(NC(=O)CCC(F)(F)F)cc2C1=O
inactive: all assays above

Cc1ccc(S(=O)(=O)N(CC(=O)NCCSC2CCCCC2)c2ccccc2F)cc1
inactive: all assays above

Cc1cc(C)c(N2CCCC2C(=O)Nc2cccc(C(F)(F)F)c2)c(C)c1 (centres undefined)
inactive: all assays above

CNC(=O)C[C@@H]1CC[C@H]2[C@@H](COC[C@H](O)CN2C(=O)Nc2ccc3c(c2)OCO3)O1
inactive: all assays above

COCC(=O)NC[C@@H]1N[C@@H](CO)[C@H]1c1ccc(C2=CCCC2)cc1
inactive: all assays above

C[C@@H]1CN([C@@H](C)CO)C(=O)c2cc(NS(=O)(=O)c3cn(C)cn3)ccc2O[C@@H]1CN(C)C(=O)Nc1cccc2ccccc12
inactive: all assays above

COCC(=O)N1C[C@H](C)[C@@H](OC)CN(C)C(=O)c2ccc(NS(C)(=O)=O)cc2OC[C@@H]1C
inactive: all assays above

CC(C)NC(=O)NCC[C@H]1CC[C@H](NC(=O)CN(C)C)[C@H](CO)O1
inactive: all assays above

C[C@@H]1CN([C@H](C)CO)C(=O)c2cc(NC(=O)Nc3cccc4ccccc34)ccc2O[C@H]1CN(C)C(=O)Nc1ccc(C(F)(F)F)cc1
inactive: all assays above

O=C(NC[C@@H]1[C@H](c2ccccc2)[C@@H](CO)N1C(=O)Cc1cccnc1)C1CCC1
inactive: all assays above

CNC[C@H]1Oc2c(NS(=O)(=O)c3cccs3)cccc2C(=O)N([C@H](C)CO)C[C@@H]1C
inactive: all assays above

CN1[C@H](C(=O)N2CCc3ccccc3C2)[C@@H](CO)[C@@H]2Cn3c(ccc(-c4cccnc4)c3=O)[C@@H]21
inactive: all assays above

CO[C@@H](CN(C)Cc1ccc2c(c1)OCO2)[C@@H](C)CN(C(=O)c1ccccc1)[C@H](C)CO
inactive: all assays above

O=C(NC(=S)Nc1ccc(CN2CCOCC2)cc1)c1ccccc1[N+](=O)[O-]
inactive: all assays above

O=C([C@@H]1[C@@H](CO)[C@@H]2Cn3c(cccc3=O)[C@H]1N2Cc1cccc(Cl)c1)N1CCOCC1
inactive: all assays above

CCCNC(=O)N1C[C@@H]2[C@H](c3ccccc31)[C@H](CO)N2Cc1ccc(OC)cc1
inactive: all assays above

CO[C@H]1CN(C)C(=O)c2cc(NS(=O)(=O)c3ccc(C)cc3)ccc2OC[C@H](C)N(C)C[C@H]1C
inactive: all assays above

COc1ccc(NC(=O)Nc2ccc3c(c2)C(=O)N([C@H](C)CO)C[C@H](C)[C@H](CN(C)C(=O)Cc2ccccc2)OCCCC[C@H](C)O3)cc1
inactive: all assays above

Cc1noc(C)c1NC(=O)N(C)C[C@@H]1Oc2ccc(NC(=O)NC(C)C)cc2CC(=O)N([C@H](C)CO)C[C@H]1C
inactive: all assays above

Cc1cccc(C)c1NC(=O)C(C)N1CCCCC1 (centres undefined)
inactive: all assays above

Cc1noc(C)c1NC(=O)Nc1ccc2c(c1)C(=O)N([C@H](C)CO)C[C@@H](C)[C@H](CN(C)S(C)(=O)=O)OCCCC[C@@H](C)O2
inactive: all assays above

C/C=C/c1cnc2c(c1)C(=O)N([C@H](C)CO)C[C@@H](C)[C@@H](CN(C)C(=O)C1CCCCC1)O2
inactive: all assays above

COc1ccc(-n2ncc3c(SCC(=O)NNC(C)=O)ncnc32)cc1
inactive: all assays above
